BAZ2B inh: qHTS Assay for Inhibitors of BAZ2B; 4.4% of 360,000 active; AID 504333, 2011; AlphaScreen BAZ2B-H3K14Ac peptide displacement; Potency, µM (titrated, usually from 114 µM), for inactives: at the highest dose activity change, negative = inhibition, most hits filed as inhibitors; further: potency means the concentration at half of the fitted maximal effect; on the % scale 0 is the no-effect control and ±100 the full control effect; nearly all actives have a fitted effect of over 60% in size
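Protein-peptide AlphaScreen: BAZ2B 50 nM, b-H3K14Ac 50 nM, 1x PBS pH 7.4 + 0.01% Tween-20. Preincubation 30 min RT; cpd 30 min RT (top 110 uM); beads 20 min RT, light-protected.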
PI5P4Ka inh: qHTS for Inhibitors of phosphatidylinositol 5-phosphate 4-kinase (PI5P4K); Phosphatidylinositol 5-phosphate 4-kinase type-2 alpha (Homo sapiens), P48426; PI5P4Kalpha enzyme, ADP-Glo luminescence, 60 min; active compounds read low; max response, %; 1.2% of 330,000 active; active means max response of -50% or lower; inconclusive means between -30% and -50%; inactive means -30% or higher; further: value at the top dose of about 77 µM; on the % scale 0 is the no-effect control and ±100 the full control effect
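Human PI5P4Kalpha with substrate in 0.038 M HEPES pH 7.4, 0.28 mM EGTA, 0.1% CHAPS, 5% DMSO; reaction started with 5 microM ATP (final), 60 min at room temperature. ADP formed read by ADP-Glo luminescence.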
G9a inh: qHTS Assay for Inhibitors of Histone Lysine Methyltransferase G9a | Histone-lysine N-methyltransferase EHMT2 (Homo sapiens), Q96KQ7 | G9a H3K9 monomethylation, AlphaScreen, 2 h | Potency, µM (doses to about 102 µM), for inactives: at the highest dose activity, negative = inhibition, hits mostly inhibitors | 8.8% of 350,000 active | AID 504332, 2011; further: potency means the concentration at half of the fitted maximal effect; on the % scale 0 is the no-effect control and ±100 the full control effect; nearly all actives have a fitted effect of over 75% in size
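Chemiluminescent proximity detection of H3K9 monomethylation, read after 10 min bead incubation in the dark. Reaction: 20 nM G9a, 500 nM biotin-H3K9 peptide, 20 uM SAM cofactor, 2 h, room temperature, following 15 min enzyme-compound preincubation.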
JMJD2A Tudor inh: qHTS Assay for Inhibitors of JMJD2A-Tudor Domain | AlphaScreen JMJD2A-Tudor / H3K4me3 peptide binding | AID 504339, 2011 | Potency, µM (titrated, usually from 114 µM), for inactives: top-dose activity change, negative = inhibition, hits mostly inhibitors | 4.4% of 390,000 active; further: potency means the concentration at half of the fitted maximal effect; on the % scale 0 is the no-effect control and ±100 the full control effect; nearly all actives have a fitted effect of over 50% in size
PLK1 PBD inh: qHTS for Inhibitors of PLK1-PDB (polo-like kinase 1 - polo-box domain): Primary Screen; Serine/threonine-protein kinase PLK1 (Homo sapiens), P53350; 2.8% of 360,000 active; Plk1 PBD binding of FITC phosphopeptide, fluorescence polarization; Potency, µM, inactives show max response, negative = inhibition, actives largely listed as inhibitors; further: potency means the concentration at half of the fitted maximal effect; series mostly up to about 57 µM; on the % scale 0 is the no-effect control and ±100 the full control effect; nearly all actives have a fitted effect of over 65% in size
Target sequence (P53350 whole entry, looked up, the tested form may be a part): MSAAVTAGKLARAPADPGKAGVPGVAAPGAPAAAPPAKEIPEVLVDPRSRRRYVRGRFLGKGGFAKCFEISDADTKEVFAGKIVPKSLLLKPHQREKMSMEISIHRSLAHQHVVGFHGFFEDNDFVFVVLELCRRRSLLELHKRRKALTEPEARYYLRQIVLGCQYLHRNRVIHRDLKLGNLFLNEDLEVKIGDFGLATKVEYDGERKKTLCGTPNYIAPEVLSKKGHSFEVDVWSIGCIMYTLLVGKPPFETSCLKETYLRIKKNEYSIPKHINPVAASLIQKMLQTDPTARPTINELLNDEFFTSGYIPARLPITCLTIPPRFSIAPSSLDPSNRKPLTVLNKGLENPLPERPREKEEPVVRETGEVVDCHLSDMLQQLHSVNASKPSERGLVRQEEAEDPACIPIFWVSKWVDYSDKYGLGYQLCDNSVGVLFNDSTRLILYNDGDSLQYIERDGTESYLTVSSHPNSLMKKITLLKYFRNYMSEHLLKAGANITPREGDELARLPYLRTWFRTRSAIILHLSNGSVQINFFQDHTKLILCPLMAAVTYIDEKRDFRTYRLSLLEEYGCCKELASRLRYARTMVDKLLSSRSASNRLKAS
HP1b chromo inh: HTS for Inhibitors of HP1-beta Chromodomain Interactions with Methylated Histone Tails; 0.56% of 390,000 active; Chromobox protein homolog 1 (Homo sapiens), P83916; Potency, µM (series often up to 114 µM), without a hit: at the top dose activity change, negative = inhibition, hits mostly inhibitors; AID 540317, 2011; AlphaScreen HP1-beta / biotin-H3K9me3 peptide binding; further: potency means the concentration at half of the fitted maximal effect; nearly all actives have a fitted effect of over 70% in size
Target sequence (P83916 whole entry, looked up): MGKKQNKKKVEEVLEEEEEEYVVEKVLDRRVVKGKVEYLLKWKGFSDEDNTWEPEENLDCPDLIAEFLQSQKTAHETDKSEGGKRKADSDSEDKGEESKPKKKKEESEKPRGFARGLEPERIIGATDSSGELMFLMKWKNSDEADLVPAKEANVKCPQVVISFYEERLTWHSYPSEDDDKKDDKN
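Compound inhibition of the preformed complex between 50 nM HP1-beta and 50 nM biotinylated H3K9me3 peptide was read by AlphaScreen. Buffer was PBS pH 7.4 with 0.01% Tween-20. Incubations ran 30 min at room temperature, with 10 ug/mL donor/acceptor beads.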
* hit, by the source's call; ? = inconclusive; nt = not tested or not shown; [ ] = remark or other dose. Sampled rows, rich in hits. Any-hit rate of the full collection: about 12%. Unless noted, the call rests on the fitted dose curve; in most records, active means well fitted curve in the direction sought with a large enough effect; inconclusive means small, poorly fitted or top-dose-only effect, or another doubt; inactive means no such curve, though single readings can be large; an effect the other way counts as inactive or inconclusive.

SMILES	BAZ2B inh	PI5P4Ka inh	G9a inh	JMJD2A Tudor inh	PLK1 PBD inh	HP1b chromo inh
C#CCOCCOCCOCCNc1nc(N2CCN(C(=O)[C@H](CCC(=O)O)n3cc(C(N)Cc4ccc(O)cc4)nn3)CC2)nc(N2CCN(C(=O)[C@H](Cc3cc4ccccc4[nH]3)n3cc(C(N)CC(C)C)nn3)CC2)n1 (some centres not stated)	79.4µM*	nt	4.7%[12.7 µM]	nt	nt	nt
Cn1c(SCc2ccc(C(F)(F)F)cc2)nc2c([nH]c3ccccc32)c1=O	-1.5%	nt	8.8%[59 µM]	?	nt	21.5%[57 µM]
CCOc1ccc(C(=O)c2ccc(OCC)c(N)c2)cc1N	-28.7%	2.3	-10.7%	?	-8.9%	-12.5%
N#C/C(=C\c1ccc(O)c(O)c1)C(=O)NCCCc1ccccc1	8.91µM*	?	3.36µM*	44.7µM*	-18.5%	?
COc1ccc(C(=O)Nc2nnc(Cc3cccs3)s2)cc1OC	-2.3%	-1.1	27.0%[0.501 µM]	-34.8%	-3.1%	31.2%
O=C(Nc1nnc(S(=O)(=O)N2CCOCC2)s1)c1ccccc1	-12.7%	?	nt	-24.6%	-22.3%	35.6%
O=C(OCc1cn([C@H]2CN(C(=O)c3cccs3)[C@@H](c3ccc(Cl)cc3)C[C@@H]2O)nn1)c1ccccc1	nt	3.4	nt	nt	-4.9%	nt
COc1cc(Cl)ccc1OCc1cc(C(=O)N(C)CC2CCCCO2)no1 (configuration not stated)	-5.5%[57.1 µM]	-0.7	10.3%	-3.3%	-11.8%	22.5%
CCN(CC)c1cc2c(c3c1ccn3C)C1CCC2C1 (configuration not stated)	nt	-1.7	nt	nt	-6.8%	nt
N#Cc1ccccc1NC(=S)NC(=O)c1cccs1	-13.0%	-56.1*	11.2µM*	-25.3%	8.44µM*	-6.5%[57 µM]
COc1ccc(NC(=O)C2CCN(S(=O)(=O)c3c(C)noc3/C=C/c3cccs3)CC2)cc1Cl	nt	nt	3.0%[59 µM]	-19.7%	nt	29.7%
O=C(N/N=C\c1ccncc1)c1ccccc1O	-8.5%	-3.2	-2.3%	-9.8%	-13.5%	17.6%
COc1ccccc1NC(=O)CSc1nc(-c2ccc(C(C)(C)C)cc2)c(C#N)c(=O)[nH]1	79.4µM*	nt	-50.8%[59 µM]	-33.8%	nt	26.1%
O=C(CCCSc1nc2ccccc2[nH]1)N1CCN(c2ccccc2)CC1	-37.2%	nt	44.7µM*	-33.8%	-13.7%	8.6%
CCN(CC)c1ccc(C2C(C(N)=O)=C(C)Nc3nc(SCc4ccccc4Cl)nn32)cc1 (configuration not stated)	0.3%	nt	10.4%[59 µM]	-22.5%	nt	13.9%
COc1cc(/C=C(\C#N)c2nc3c(s2)CCCC3)ccc1O	56.2µM*	nt	?	nt	nt	nt
COc1cccc(-c2cnc3c(NC=O)cc(-c4ccccc4)cn23)c1	nt	?	nt	nt	-29.1%	nt
COc1ccc(/C=C/C(=O)N2CCN(S(=O)(=O)c3ccccc3)CC2)cc1OC	-7.3%	-5.6	-48.7%	-8.0%	2.4%	41.6%
CC(C)N1CCCC(C)(C(=O)Nc2nc3ccccc3n2C)C1 (configuration not stated)	nt	-2.6	nt	nt	-0.1%	nt
O=C(Cn1cncn1)N/N=C/c1ccncc1	-9.3%	-3.6	22.5%	-12.6%	-3.2%	26.9%
C=CCOc1ccc(CNn2cn[nH]c2=S)cc1OC	-0.5%	nt	3.16µM*	22.4µM*	-5.0%	24.0%
COc1ccc(-c2cc(NC=O)c3ncc(-c4cccc(C(C)=O)c4)n3c2)cc1	nt	-27.5	nt	nt	-22.6%	nt
O=C(CC1Nc2ccccc2NC1=O)NCCCN1CCCCCC1 (configuration not stated)	-28.6%	1.5	-15.3%[59 µM]	31.6µM*	-8.1%	13.5%
CSCCC(N=C1NS(=O)(=O)c2ccccc21)C(=O)N1CCCC(C(N)=O)C1 (configuration not stated)	9.0%	1.5	21.5%[0.501 µM]	-11.0%	1.2%	7.1%
CC(=O)c1c2c3c(cccc3n(C)c1=O)C(=O)c1ccccc1-2	?	-10.8	17.8µM*	-26.9%	?	48.0%
SMILES	BAZ2B inh	PI5P4Ka inh	G9a inh	JMJD2A Tudor inh	PLK1 PBD inh	HP1b chromo inh
COc1ccc(Nc2nnc(SC(C)C(=O)NC3CC3)s2)cc1 (configuration not stated)	nt	-3.2	nt	-14.5%	-10.4%	23.4%
COc1ccc(/C=C/C(=O)NCC(=O)N=Nc2c(O)[nH]c3ccc([N+](=O)[O-])cc23)cc1	79.4µM*	-17.9	?	?	-15.2%	3.4%
Nc1c(Nc2ccccc2)c2ccccc2oc1=O	?	1.0	50.1µM*	-33.8%	1.9%	-3.3%
O=C(c1cccnc1)N1C2C=CC(C2)C1(C(F)(F)F)C(F)(F)F (configuration not stated)	?	-9.4	-5.8%[59 µM]	70.8µM*	-15.9%	-17.7%
Cc1cc(Cl)cc(Cl)c1OCCOc1cccc2cccnc12	4.4%	20.2	23.8%[12.7 µM]	-8.7%	-4.0%	17.4%
Cc1cc(SCC(=O)OC/C(O)=C(\C#N)c2nc3ccccc3[nH]2)c(C)cc1Br	-8.4%	3.3	14.5%[59 µM]	-9.1%	0.5%	33.8%
N#C/C(=C\c1cccnc1)C(=O)Nc1cccc2ccccc12	3.4%	-16.0	50.1µM*	-26.2%	?	2.6%
Cc1ccc(CCNC(=O)C2=CCN(S(=O)(=O)c3ccccc3)CC2)cc1	-9.8%	1.2	-11.7%[59 µM]	-3.8%	-10.7%	63.4%
Cc1ccnc(SCC(=O)N2CCN(C(c3ccccc3)c3ccccc3)CC2)n1	-2.0%	-3.3	44.7µM*	-18.0%	-18.6%	36.2%
CCn1c(SCC(=O)Nc2ccccc2)nc2c1c(=O)n(C)c(=O)n2C	2.6%	nt	8.9%[59 µM]	0.6%	-2.9%	60.7%
O=[N+]([O-])c1ccc2[nH]c3c(c2c1)CCCC3	?	6.8	39.8µM*	?	-6.7%	2.6%
CN(C(=S)NC(=O)C12CC3CC(CC(C3)C1)C2)c1ccc(O)cc1	nt	-1.4	nt	50.1µM*	33.6µM*	10µM*
Cc1ccc(S(=O)(=O)N2CC=C(C(=O)NC3CC3)CC2)cc1	0.2%	-26.7	?	-10.3%[11.4 µM]	21.2µM*	12.4%
C=CCNCCOc1ccccc1-c1ccccc1	6.4%	13.8	-1.0%[59 µM]	-6.1%	-1.9%	45.7%
